Assay results reported in PubChem BioAssay AID784 (The Scripps Research Institute Molecular Screening Center, 2007).
Out of some 30,000 compounds screened, about 130 (0.43%) were called active. The full list was thinned out, with actives kept by preference. Unmarked numbers belong to inactive results. No stated cut-off is given here; in the data, active means activation above about 65%; inactive means the rest.

target: Lysosomal acid glucosylceramidase (Homo sapiens) (UniProt P04062); assay: raising glucocerebrosidase activity, Gaucher cells – primary screen (AID 784); conditions: L444P Gaucher fibroblasts, 4-MU-glucoside fluorescence, 3 days; at 10 µM; hits give high values;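 further: 0% = vehicle wells and 100% = positive control wells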
Sequence (P04062 whole entry L483P): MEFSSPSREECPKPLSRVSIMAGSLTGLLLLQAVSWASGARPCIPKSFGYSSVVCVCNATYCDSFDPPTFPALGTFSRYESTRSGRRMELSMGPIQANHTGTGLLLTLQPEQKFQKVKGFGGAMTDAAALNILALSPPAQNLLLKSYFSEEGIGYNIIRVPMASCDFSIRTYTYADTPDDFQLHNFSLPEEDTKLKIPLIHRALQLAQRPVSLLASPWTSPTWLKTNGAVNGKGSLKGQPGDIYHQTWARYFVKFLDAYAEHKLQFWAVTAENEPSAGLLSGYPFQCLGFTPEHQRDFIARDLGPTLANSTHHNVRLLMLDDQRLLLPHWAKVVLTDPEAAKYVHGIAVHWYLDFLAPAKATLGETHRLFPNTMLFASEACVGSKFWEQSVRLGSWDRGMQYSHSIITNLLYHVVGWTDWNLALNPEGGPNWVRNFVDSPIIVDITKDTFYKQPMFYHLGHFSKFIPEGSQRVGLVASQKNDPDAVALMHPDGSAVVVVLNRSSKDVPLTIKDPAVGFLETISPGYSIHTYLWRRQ

SMILES	activation
CC(c1ccccc1)n1c(NCCCn2ccnc2)nc2c1c(=O)[nH]c(=O)n2C (stereo unspecified)	-10.3%
O=C(OCc1nnc(-c2ccccc2)o1)c1ccc2c(c1)C(=O)N(CCc1ccccc1)C2=O	-2.93%
O=c1nc(N2CCOCC2)nc2n1CCO2	0.48%
COC(=O)c1cn(-c2ccccc2)nc1-c1cccnc1	64.9%
COc1ccc(C(=O)Cn2nnc(-c3ccc(N4CCOCC4)cc3)n2)cc1OC	-17.5%
COCCCNC(=O)c1c(F)c(F)c(F)c(F)c1F	-31.9%
COc1ccc2nc(N3CCCC(O)C3)c(C#N)cc2c1 (stereo unspecified)	-3.51%
CCCCNC(=O)CSc1nnc(-c2ccco2)n1C	-32.4%
COc1cc2c(cc1OC)C(c1ccncc1)CC(=O)N2 (stereo unspecified)	-30.8%
CCN(CC)S(=O)(=O)c1cccc(C(=O)Nc2ccccc2)c1	-3.99%
CCCCSc1nnc(-c2ccc(C)cc2)o1	65.5% (active)
Cc1ccsc1CNn1cnnc1SCc1ccccc1F	-2.23%
CCCCn1c(SCC(=O)N2CCC(C(=O)OCC)CC2)nc2cc(S(N)(=O)=O)ccc21	-6.49%
COc1ccc(Br)cc1S(=O)(=O)N1CCN=C1C	-8.13%
O=CN1CCN(C2CC(=O)N(c3ccc4c(c3)OCO4)C2=O)CC1 (stereo unspecified)	-20.8%
CCOC(=O)C(C)Oc1cccc2c(=O)n(CC(=O)N3CCc4ccccc43)ccc12 (stereo unspecified)	3.53%
CCC1SC2=NCCN2C1(O)c1ccc(Cl)cc1 (stereo unspecified)	-18.2%
CCOc1cc(CO)ccc1OCC(=O)N1CCCCC1	38.3%
Cc1c(C(=O)OCc2cc(=O)n3cc(Br)ccc3n2)oc2ccccc12	23%
CC1(C)CC(=O)C=C(NCCCN2CCCC2=O)C1	48.7%
Cc1nc(SC(C)C)[nH]c(=O)c1Cc1ccccc1	1.07%
COc1c(C)cccc1C(=O)Nc1cc(Cl)ccc1N1CCOCC1	-42.8%
CC(C)(C)c1nc(NCC2CCCO2)c2nnn(Cc3ccccc3)c2n1 (stereo unspecified)	-23.9%
COc1ccccc1C(=O)Oc1ccc(N2C(=O)CCC2=O)cc1	4.62%
Cc1cc(C)nc(SCc2nnc(SCC(=O)OC3CCCCC3)o2)n1	-16%
CCn1cc(C(=O)NCc2ccc(OC)cc2OC)c(=O)c2ccc(C)nc21	-10.1%

SMILES	activation
CCN1C(=O)C(C(=O)NC(C)c2ccccc2)C2CC1(C)Oc1ccccc12 (stereo unspecified)	-6.62%
Cc1ccccc1NC(=O)c1cc(S(=O)(=O)N2CCOCC2)cs1	-11.8%
C=CCn1c(N)c(C(=O)OCC(C)C)c2nc3ccccc3nc21	-9.15%
Cc1nn(-c2ccccc2)c(C)c1C(=O)OCC(=O)NC(=O)NC1CCCCC1	59.8%
CNC(=O)C1CC(=O)N(Cc2ccc3c(c2)OCO3)C(=Nc2ccc(F)cc2)S1 (stereo unspecified)	-16.6%
Cn1c(=O)n(C)c(=O)n(CC(=O)N2CCCCC2)c1=O	-12.6%
CS(=O)(=O)N(CC(=O)N1CCN(Cc2ccc3c(c2)OCO3)CC1)c1ccc2c(c1)OCO2	-6.7%
CCOc1ccccc1-n1c(SCC(=O)N2CCCC2)nnc1-c1ccoc1C	0.64%
O=C(CN1C2CCC1CC(NC(=O)C1CC1)C2)NCc1ccccc1 (stereo unspecified)	-20%
CC(C)N(C(=O)Cn1c(SCC(=O)N2CCN(c3ccccc3)CC2)nc2ccccc21)C(C)C	-5.29%
O=C(Cn1cc(C(=O)c2cccs2)c2ccccc21)NCc1cccs1	5.52%
C=CCn1c(N)c(S(=O)(=O)c2cccs2)c2nc3ccccc3nc21	-13.8%
Cc1ccc(C(=O)CSc2nc3ccccc3c(=O)n2N)o1	-3.06%
CCN(CC)S(=O)(=O)c1ccc(NC(=O)CN(c2cccc(F)c2)S(C)(=O)=O)cc1	83.1% (active)
CCCc1nnc(NC(=O)CN2C(=O)c3ccccc3S2(=O)=O)s1	-21.6%
CCc1c(C)sc(NC(=O)OC)c1C(=O)N1CCOCC1	-9.88%
C=CCn1cnc2scc(-c3ccccc3)c2c1=O	-7.71%
Cc1nnc(NC2=NCCCCC2)o1	8.3%
Cc1cc(C)c(S(=O)(=O)NCCCN2CCOCC2)cc1Br	17.8%
COc1ccccc1N1CCN(C(=O)Cn2nnc(-c3cccs3)n2)CC1	-45%
CCOc1ncccc1C(=O)OCc1cn2cc(Cl)ccc2n1	2.09%
CN(C(=O)CSc1nnnn1-c1ccccc1)C1CCCCC1	-16.5%
COc1ccc(-c2nnc(SC(C)C#N)o2)cc1 (stereo unspecified)	-2.02%
COC(C)(C)[C@]12CC(O)(C(C)C)ON1[C@H]1CCCCC1N2O (stereo partly specified)	-2.77%
O=C(Nc1ccc2c(c1)nc1n2CCCCC1)c1cc(S(=O)(=O)N2CCOCC2)ccc1Cl	-3.59%
CCc1c(C)nc(N)n2c(SCC(=O)N3CCN(c4ccccc4)CC3)nnc12	-9.46%

SMILES	activation
Nn1c(SCC(=O)NC(=O)NC2CCCC2)nnc1-c1ccccc1F	2.97%
Cc1c(C)c2cc3c4c(oc3c(C)c2oc1=O)CCCC4	102% (active)
Cc1cc(C)c2nc(N3CCCC3)c(C#N)cc2c1	18.1%
COc1ccccc1N1CCN(C(=O)CSc2nnc(-c3ccoc3C)o2)CC1	7.59%
CC1CC(c2ccccc2)n2nc(NC(=O)c3cccs3)nc2N1 (stereo unspecified)	-23.6%
O=C(CSc1nnc(-c2cccs2)n1-c1ccccc1)N1CCN(C(=O)c2ccco2)CC1	-13.7%
CN1CCN(S(=O)(=O)c2ccc(NC(=O)c3ccco3)cc2)CC1	-8.04%
COC(=O)c1sccc1NC(=O)c1csc2c1CCCC2	-10.4%
c1ccc(-c2oc3ncnc(N4CCOCC4)c3c2-c2ccccc2)cc1	-12.4%
COc1ccccc1CNCc1cccs1	-7.11%
O=C1CN(C(=O)COC(=O)C2CC(=O)N(Cc3ccco3)C2)c2ccccc2N1 (stereo unspecified)	4.58%
Cc1cc(N2CCN(Cc3ccc4c(c3)OCO4)CC2)n2ncnc2n1	4.34%
Cc1ccc(-c2noc(CCC(N)=O)n2)cc1	1.93%
COc1ccc(NC(=O)c2c(C)oc3c2CCCC3)cc1	9.49%
COC(=O)[C@@H](NC(=O)NCc1cccc(OC)c1)C(C)C	-5.38%
O=C(CN1CCN(c2nc(-c3ccccc3)cs2)CC1)NCc1ccc2c(c1)OCO2	-22.9%
CN(C(=O)c1ccno1)c1nnc(-c2cccnc2)s1	-12.7%
CCCCc1nc2ccccc2c(=O)n1NC(=O)c1c(O)c2cccc3c2n(c1=O)CC3	3.98%
CC(C)C(C(=O)NC1CCCCC1)N(CC1CCCO1)C(=O)CNS(=O)(=O)c1ccc(F)cc1 (stereo unspecified)	-1.42%
COc1ccccc1OCCC(=O)OCC(=O)NC(=O)NC(C)(C)C	4.86%
Clc1cccc(Cl)c1Cn1nnc(-c2cccs2)n1	10.2%
COc1ccccc1Nc1ncnc2c1oc1ccccc12	-53.1%
COc1ccc(CC(=O)Nc2ccc3c(c2)CCC3)cc1S(=O)(=O)N1CCOCC1	32.8%
COC(=O)c1sc(NC(=O)c2csc3c2CCCC3)nc1C	67.1% (active)
O=C(NCc1ccccn1)c1cc2ccccc2oc1=O	-7.53%
CCC(=O)Nc1nc(OC)cc(OC)n1	-18.3%

SMILES	activation
CCc1c(C)nc2ncnn2c1N1CCC(C(=O)NCc2ccc3c(c2)OCO3)CC1	9.86%
CCc1nc(N2CCN(c3nc(C)cc(C)n3)CC2)c2oc3ccccc3c2n1	-1.58%
O=C(COc1ncnc2ccccc12)NC(=O)NCc1ccccc1	-9.58%
CC(C)C[C@H](NC(=O)NCCc1ccc(Cl)cc1)C(=O)O	-14.7%
CCOC(=O)c1c(NC(=O)CCC(=O)NCc2ccco2)sc2c1CCCC2	-3.62%
CCOC(=O)C(CCOc1cccc(CC)c1)C(=O)OCC	-0.5%
CC(Cc1cccs1)NC(=O)NC1CCCCC1 (stereo unspecified)	-0.56%
O=[n+]1c2c(n([O-])c3cc(Br)ccc31)CCC2	30.8%
Fc1ccccc1CCNc1nnnn1-c1ccccc1	-5.46%
O=C(COc1ccc2c3c(c(=O)oc2c1)CCC3)NC1CCCCC1	9.84%
CCC(C)Sc1nc2c(c(=O)[nH]c(=O)n2C)n1CC(O)COc1cccc2ccccc12 (stereo unspecified)	-21%
O=C(COC(=O)c1ccc2c(c1)OCCO2)NCc1ccccc1	1.84%
COc1ccc(S(=O)(=O)N(CCCN2CCCC2=O)Cc2cc3c(C)ccc(C)c3[nH]c2=O)cc1	-24.5%
CC(=O)c1cnc(Nc2nc(C)c3cc(C)ccc3n2)nc1C	13.5%
COc1ccc(Cn2c(=O)sc3ccccc32)cc1OC	-6.04%
CC(=NC1CCN(Cc2ccccc2)CC1)c1c(O)[nH]c(=O)[nH]c1=O	-6.5%
Cc1ccc(OCCCC(=O)N2CCOCC2)c(C)c1	9.81%
C=C(C)c1cccc(C(C)(C)NC(=O)N2CCN(c3ncccn3)CC2)c1	0.53%
CCCn1c(SCC(=O)Nc2cccc(C(=O)OCC)c2)nnc1-c1ccoc1C	-19.7%
O=C(c1c(Cl)nc2sccn12)N1CCCc2ccccc21	-24.6%
CCOC(=O)C1=C(C)NC(C)=C(C(=O)OCC)C1C1=COCCO1	-5.96%
CCC(C)(C)NC(=O)C(c1cccn1C)N(Cc1ccc(C)cc1)C(=O)Cn1nnc2ccccc21 (stereo unspecified)	-4.98%
CC12C(=O)N(n3cnnc3)C(=O)C1C1C=CC2C1 (stereo unspecified)	-8.37%
